The full list was thinned out, with hits kept by preference.
GluA2 TARP mod: GluA2-stargazin AMPA receptor complex modulation; HEK293 GluA2+stargazin, membrane potential dye (FDSS), glutamate EC50; hits were called plate by plate, in both directions; calls only at 30 µM; 3.5% of 40,000 active;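 active means any of four per-well response measures lying three or more SD from its plate-wide compound average, in either direction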
GIRK2 activator: GIRK2 channel activators by thallium flux | 34,000 tested, under 10 active | activation (% efficacy), % for hits at 37.5 µM | HEK293 GIRK2/NPY4 cells, thallium flux fluorescence;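 active means primary screen hit, no activity in plain HEK293 cells, and in GIRK2-only cells above 5% efficacy rising with concentration; inactive means the rest, including fluorescent compounds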;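 further: efficacy is normalized control-subtracted fluorescence 15 s after thallium addition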
Target sequence (P48051 whole entry, looked up): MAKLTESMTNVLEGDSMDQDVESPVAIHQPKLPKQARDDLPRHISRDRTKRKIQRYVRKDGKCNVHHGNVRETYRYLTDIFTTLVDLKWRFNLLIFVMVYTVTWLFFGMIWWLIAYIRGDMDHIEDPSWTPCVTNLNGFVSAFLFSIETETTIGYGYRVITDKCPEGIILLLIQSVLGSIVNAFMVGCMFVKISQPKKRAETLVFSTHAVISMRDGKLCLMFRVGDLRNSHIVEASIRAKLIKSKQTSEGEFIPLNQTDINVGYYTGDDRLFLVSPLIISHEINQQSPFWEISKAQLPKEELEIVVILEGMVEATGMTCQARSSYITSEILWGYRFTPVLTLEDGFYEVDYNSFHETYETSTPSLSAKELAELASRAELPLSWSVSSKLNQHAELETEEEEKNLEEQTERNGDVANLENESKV
Large screens that a line does not name were inactive; ! = repeats disagree.

O=C(CC1Nc2cccc3cccc(c23)NC1=O)Nc1cccc(C(F)(F)F)c1 (stereo not given)	GluA2 TARP mod active (no result: GIRK2 activator)
CSc1ccccc1NC(=O)c1ccc(=O)n(Cc2ccccc2Cl)c1	GluA2 TARP mod active
CCOc1ccc(-c2ccc(=O)n(CC#N)n2)cc1	none (no result: GIRK2 activator)
Cc1c(Cl)cccc1NC(=O)CCCn1nc(-c2cccs2)ccc1=O	none (no result: GluA2 TARP mod)
COc1ccc(CCNC(=O)C(=O)c2cn(CC(=O)N3CCOCC3)c3ccccc23)cc1	GluA2 TARP mod active (no result: GIRK2 activator)
COc1ccc(C(=O)Nc2sc3c(c2-c2nc4ccccc4s2)CCN(C(C)C)C3)cc1OC	GluA2 TARP mod active (no result: GIRK2 activator)
O=C(Nc1nnc(CS(=O)(=O)c2ccccc2)o1)c1ccc2c(c1)OCCO2	none
CCC(=O)N1c2ccccc2NC2=C(C(=O)CC(C)(C)C2)C1c1ccc(OCc2ccccc2)cc1 (stereo not given)	GluA2 TARP mod active (no result: GIRK2 activator)
CCOC(=O)c1ccc(S(=O)(=O)N2CCN(c3ccc4nnc(CC)n4n3)CC2)cc1	none
COc1cccc2sc(N(Cc3ccccn3)C(=O)c3cc(C)nn3C)nc12	none
Cc1cc(C(F)F)n2ncc(C(=O)NC3CCCCCC3)c2n1	none (no result: GIRK2 activator)
CCOc1cc(C(=O)NCc2ccsc2)cc(OCC)c1OCC	none
Cc1ccc(S(=O)(=O)N2CC(CO)N(S(=O)(=O)c3ccc(C)cc3)c3ccccc32)cc1 (stereo not given)	none
COc1ccc2nc(NC(=O)NC34CC5CC(CC(C5)C3)C4)sc2c1	none
COc1ccccc1CCNC(=O)c1cnn2c(C(F)F)cc(C)nc12	GluA2 TARP mod active (no result: GIRK2 activator)
CCOc1ccc(C(=O)Nc2cc3c4c(c2)CCC(=O)N4CCC3)cc1	none
COc1ccc(Br)cc1S(=O)(=O)Nc1cc(Cl)ccc1O	GluA2 TARP mod active
C=CCN1CC(c2nc3ccccc3n2Cc2ccc(C(C)C)cc2)CC1=O (stereo not given)	none (no result: GIRK2 activator)
COc1ccc(-c2nnc(NC(=O)Cc3ccc(SC)cc3)o2)c(OC)c1	GluA2 TARP mod active (no result: GIRK2 activator)
COc1ccc2c(c1)CCN(C(=O)C1CN(c3nc4c(C(F)(F)F)cccc4s3)C1)C2	none
CCc1cccc(CC)c1NC(=O)CCCOc1ccc(OC)cc1	none
Cc1sc(NC(=O)c2ccc(S(=O)(=O)C(C)C)cc2)c(C#N)c1C	none
CCN1CCc2c(sc(NC(=O)c3ccc(C)c(C)c3)c2-c2nc3ccccc3s2)C1	none (no result: GIRK2 activator)
O=C(NCCCSc1ccc(Br)cc1)Nc1ncccn1	none (no result: GIRK2 activator)
COc1cccc2sc(NC(=O)c3cc(C)nn3C)nc12	GluA2 TARP mod active
COc1ccc(C2NC(=O)NC(C)=C2C(=O)OCc2ccccc2)c(OC)c1 (stereo not given)	GluA2 TARP mod active (no result: GIRK2 activator)
CC(=O)N1CCc2ccc(NC(=O)c3ccc(F)c(F)c3)cc21	none
O=C(Nc1cccc(-c2cnc3n2CCC3)c1)c1cc(-c2ccco2)on1	GluA2 TARP mod active
O=C(NCc1cccs1)NCC1CCN(C(=O)c2cc3ccccc3o2)CC1	none
COCC(C)(O)CNC(=O)C(=O)Nc1cccnc1 (stereo not given)	none
CC(C)(C)OC(=O)N1CCC(Cn2c(C(F)(F)F)nc3ccccc32)CC1	GluA2 TARP mod active
CN(C)c1ccc(C(=O)Nc2nnc(-c3cccs3)o2)cc1	GluA2 TARP mod active (no result: GIRK2 activator)
CCOc1ccc(-c2ccc(=O)n(CCNS(=O)(=O)c3ccc(F)cc3F)n2)cc1	none (no result: GIRK2 activator)
Cc1cc(C)c2c(n1)nn1c(NCCOCCO)cc(C)nc21	GluA2 TARP mod active
COc1ccc(C(=O)Nc2nnc(-c3cc4cccc(OC)c4o3)o2)cc1OC	GluA2 TARP mod active (no result: GIRK2 activator)
COc1ccc(NC(=O)C(=O)NCC(c2cccs2)N(C)C)c(OC)c1 (stereo not given)	none
Cn1c(=O)c2c(SCC(=O)NC(C)(C)C)ccnc2n(C)c1=O	none
COc1ccc(C)c2sc(N(Cc3ccncc3)C(=O)/C=C/c3ccc([N+](=O)[O-])cc3)nc12	GluA2 TARP mod active
O=C(Nc1ccc(CC(=O)N2CCC(O)CC2)cc1)c1cc(-c2ccco2)on1	none (no result: GluA2 TARP mod)
O=C(NCC(O)c1ccc(C(F)(F)F)cc1)c1ccc(Cl)s1 (stereo not given)	none (no result: GluA2 TARP mod)
COc1ccc(S(=O)(=O)c2c(C)cc(C)n(CC(=O)Nc3cc(Cl)ccc3OC)c2=O)cc1	none
Cn1c(=O)c2cc(C(=O)N3CCN(c4ccccc4)CC3)sc2n(C)c1=O	none (no result: GIRK2 activator)
Cn1c(=O)c2cc(C(=O)N3CCN(C(=O)c4ccco4)CC3)sc2n(C)c1=O	none
CCn1ccnc1N1CCN(C(=O)c2cc(Cl)ccc2OC)CC1	none
CCn1c(SCC(=O)Nc2ccc3c(c2)OCCO3)nc2c(-c3ccccc3)c[nH]c2c1=O	none (no result: GluA2 TARP mod)
Cc1ccccc1Cn1cc(C(=O)Nc2c(C)cccc2C)ccc1=O	GluA2 TARP mod active
COc1ccc(C(=O)Nc2nnc(-c3cccs3)o2)cc1OC	GluA2 TARP mod active (no result: GIRK2 activator)
O=C(NCc1n[nH]c(=O)c2ccccc12)c1cccs1	none
COc1cccc(C(CNC(=O)C(=O)Nc2cc(C)nc3ccccc23)N2CCOCC2)c1 (stereo not given)	none
COc1ccc(-c2ccc(=O)n(Cc3cccc(F)c3)n2)cc1	none
Cc1noc(CNC(=O)c2ccc(C)c(C)c2)n1	none (no result: GluA2 TARP mod)
